Measurements from PubChem BioAssay (Tox21).
Records with an inconclusive call do not appear. Entries that show only a call come without a potency. The source made the active and inactive calls. Unless noted, calls follow the shape of the full dose curve.

Molecular target: Estrogen receptor (Homo sapiens) (UniProt P03372)
Test: qHTS assay to identify small molecule agonists of the estrogen receptor alpha (ER-alpha) signaling pathway (AID 743075);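 also: HEK293 GripTite cells with ER-alpha and UAS-driven beta-lactamase reporter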; also: potency is read from the fitted curve at half-maximal effect
Conditions: HEK293 ER-alpha-UAS-bla, beta-lactamase FRET ratio, 18 h; series mostly up to 70.1 µM

Sequence of Estrogen receptor (Homo sapiens) (P03372 whole entry, looked up): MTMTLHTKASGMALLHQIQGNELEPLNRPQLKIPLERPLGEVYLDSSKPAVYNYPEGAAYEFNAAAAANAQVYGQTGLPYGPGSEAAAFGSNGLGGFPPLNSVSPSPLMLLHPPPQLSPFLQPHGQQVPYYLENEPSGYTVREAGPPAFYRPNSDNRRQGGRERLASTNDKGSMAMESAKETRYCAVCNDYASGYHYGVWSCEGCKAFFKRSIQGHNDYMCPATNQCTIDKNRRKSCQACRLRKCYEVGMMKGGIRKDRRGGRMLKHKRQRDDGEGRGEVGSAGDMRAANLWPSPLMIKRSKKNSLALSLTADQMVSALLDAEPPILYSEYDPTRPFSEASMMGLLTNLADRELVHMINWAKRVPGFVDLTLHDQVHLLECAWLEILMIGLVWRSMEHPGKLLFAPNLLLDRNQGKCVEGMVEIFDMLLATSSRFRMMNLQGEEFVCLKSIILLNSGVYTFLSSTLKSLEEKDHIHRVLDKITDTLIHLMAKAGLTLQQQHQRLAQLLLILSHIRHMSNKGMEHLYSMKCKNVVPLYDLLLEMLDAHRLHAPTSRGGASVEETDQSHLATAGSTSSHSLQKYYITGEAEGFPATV

Row | Structure (SMILES) | Potency
1 | CN(CC(=O)N1CCOCC1)Cc1c(Cl)cccc1NC(=O)c1ccccc1 | inactive
2 | CCC(=O)OCC(=O)[C@@]1(OC(=O)CC)[C@@H](C)C[C@H]2[C@@H]3CCC4=CC(=O)C=C[C@]4(C)[C@@]3(F)[C@@H](O)C[C@@]21C | 23.9 µM [fluorescent] (active)
3 | CCOC(=O)CCC(=O)O[C@H]1[C@H](O[C@@H]2[C@@H](C)[C@H](O[C@H]3C[C@@](C)(OC)[C@@H](O)[C@H](C)O3)[C@@H](C)C(=O)O[C@H](CC)[C@@](C)(O)[C@H](O)[C@@H](C)C(=O)[C@H](C)C[C@@]2(C)O)O[C@H](C)C[C@@H]1N(C)C | inactive
4 | CC(O)[C@@H]1NC(=O)[C@H](CCCCN)NC(=O)[C@@H](Cc2c[nH]c3ccccc23)NC(=O)[C@H](Cc2ccccc2)NC(=O)[C@@H](NC(=O)[C@H](N)Cc2ccccc2)CSSC[C@@H](C(=O)N[C@H](CO)[C@@H](C)O)NC1=O (some centres undefined) | inactive
5 | CC(C)(C)C(=O)OCOC(=O)[C@@H]1N2C(=O)[C@@H](N=CN3CCCCCC3)[C@H]2SC1(C)C | inactive
6 | COC(=O)C1=C(C#N)NC(C)=C(C(=O)OC(C)C)C1c1cccc([N+](=O)[O-])c1 (centres undefined) | inactive
7 | CCOC(=O)CN[C@@H](C(=O)N1CC[C@H]1C(=O)NCc1ccc(/C(N)=N/O)cc1)C1CCCCC1 | inactive

Molecular target: Estrogen receptor (Homo sapiens) (UniProt P03372)
Test: qHTS assay to identify small molecule agonists of the estrogen receptor alpha (ER-alpha) signaling pathway using the BG1 cell line (AID 743079; active = well fitted activation curve with a large enough effect in the repeat runs; also: nearly all actives have a fitted effect of over 20% in size; also: potency is read from the fitted curve at half-maximal effect)
Conditions: BG1Luc4E2 cells, ERE-luciferase agonist, 22 h; activation: at 70.3 µM (top of the series)

Row | Structure (SMILES) | Potency | activation
8 | Cc1cc(C(=O)NNCc2ccccc2)no1 | 5.07 µM (active) | –
9 | CCC(CN)CC(C)CCNCC(O)CNCC(C)CC(CC)CN (centres undefined) | inactive | –
10 | CCCCC(F)(F)[C@@]1(O)CC[C@H]2[C@@H](CC(=O)[C@@H]2CCCCCCC(=O)O)O1 | inactive | –
11 | COc1cc(Br)c(C[N+]2(CCOCCC3CCC4CC3C4(C)C)CCOCC2)cc1OC (centres undefined) | inactive | –
12 | CCOC(=O)c1cc(-c2ccccc2)nc2ccc(C)cc12 | inactive | –
13 | OCC(S)CS (centres undefined) | inactive | –
14 | CCCCC(=O)O[C@H]1CC[C@H]2[C@@H]3CCc4cc(O)ccc4[C@H]3CC[C@]12C | – | 61.2% (active)
15 | CNc1cc(OC)c(C(=O)N[C@H]2CCN(Cc3ccccc3)[C@H]2C)cc1Cl | inactive | –
16 | CC[C@@]1(O)C[C@H](O[C@H]2C[C@H](N(C)C)[C@H](O[C@H]3C[C@H](O)[C@H](O[C@H]4CCC(=O)[C@H](C)O4)[C@H](C)O3)[C@H](C)O2)c2c(cc3c(c2O)C(=O)c2c(O)cccc2C3=O)[C@H]1C(=O)OC | 2.98 µM (active) | –
17 | CC[N+](C)(C)Cc1ccccc1Br | inactive | –
18 | Clc1ccc(COC(Cn2ccnc2)c2ccc(Cl)cc2Cl)c(Cl)c1 (centres undefined) | inactive | –
19 | Nc1ncnc2c1ncn2[C@@H]1O[C@H](COP(=O)(O)OP(=O)(O)OP(=O)(O)O)[C@@H](O)[C@H]1O | inactive | –
20 | CCCCC(=O)N(Cc1ccc(-c2ccccc2-c2nn[nH]n2)cc1)[C@@H](C(=O)O)C(C)C | inactive | –
21 | CN(CC(=O)N1CCOCC1)Cc1c(Cl)cccc1NC(=O)c1ccccc1 | inactive | –
22 | CCOC(=O)CCC(=O)O[C@H]1[C@H](O[C@@H]2[C@@H](C)[C@H](O[C@H]3C[C@@](C)(OC)[C@@H](O)[C@H](C)O3)[C@@H](C)C(=O)O[C@H](CC)[C@@](C)(O)[C@H](O)[C@@H](C)C(=O)[C@H](C)C[C@@]2(C)O)O[C@H](C)C[C@@H]1N(C)C | inactive | –
23 | CC(C)(C)C(=O)OCOC(=O)[C@@H]1N2C(=O)[C@@H](N=CN3CCCCCC3)[C@H]2SC1(C)C | inactive | –
24 | COC(=O)C1=C(C#N)NC(C)=C(C(=O)OC(C)C)C1c1cccc([N+](=O)[O-])c1 (centres undefined) | inactive | –
25 | CCOC(=O)CN[C@@H](C(=O)N1CC[C@H]1C(=O)NCc1ccc(/C(N)=N/O)cc1)C1CCCCC1 | inactive | –

Test system: not listed separately
Test: qHTS assay to identify small molecule antagonists of the estrogen receptor alpha (ER-alpha) signaling pathway using the BG1 cell line (AID 743080); also: nearly all actives have a fitted effect of over 25% in size
Conditions: BG1Luc4E2 ERE-luciferase antagonist mode, luminescence; series mostly up to 70.3 µM
Outline: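 Antagonist mode: compounds in DMSO were pinned onto BG1-Luc-4E2 cells alongside 17beta-estradiol agonist, incubated 21.5 h, and ERE-driven luciferase measured with ONE-Glo. Cytotoxicity was multiplexed using CellTiter-Fluor fluorescence.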

Row | Structure (SMILES) | Potency
26 | CCC(CN)CC(C)CCNCC(O)CNCC(C)CC(CC)CN (centres undefined) | inactive
27 | CCCCC(F)(F)[C@@]1(O)CC[C@H]2[C@@H](CC(=O)[C@@H]2CCCCCCC(=O)O)O1 | inactive
28 | COc1cc(Br)c(C[N+]2(CCOCCC3CCC4CC3C4(C)C)CCOCC2)cc1OC (centres undefined) | inactive
29 | CCOC(=O)c1cc(-c2ccccc2)nc2ccc(C)cc12 | inactive
30 | C#C[C@]1(O)CC[C@H]2[C@@H]3CCC4=C(CCC(=O)C4)[C@H]3CC[C@@]21C | inactive
31 | CCCCC(=O)O[C@H]1CC[C@H]2[C@@H]3CCc4cc(O)ccc4[C@H]3CC[C@]12C | inactive
32 | CNc1cc(OC)c(C(=O)N[C@H]2CCN(Cc3ccccc3)[C@H]2C)cc1Cl | inactive
33 | CC[N+](C)(C)Cc1ccccc1Br | inactive
34 | Clc1ccc(COC(Cn2ccnc2)c2ccc(Cl)cc2Cl)c(Cl)c1 (centres undefined) | inactive
35 | COc1ccc(C(=O)Nc2ccccc2CCC2CCCCN2C)cc1 (centres undefined) | inactive
36 | C[N+]1(C)[C@@H]2CC(OC(=O)C(O)(c3cccs3)c3cccs3)C[C@H]1[C@@H]1O[C@@H]12 (some centres undefined) | inactive
37 | CCNC(=O)[C@@H]1CCCN1C(=O)[C@H](CCCN=C(N)N)NC(=O)[C@H](CC(C)C)NC(=O)[C@@H](CC(C)C)NC(=O)[C@H](Cc1ccc(O)cc1)NC(=O)[C@H](CO)NC(=O)[C@H](Cc1c[nH]c2ccccc12)NC(=O)[C@H](Cc1cnc[nH]1)NC(=O)[C@@H]1CCC(=O)N1 | inactive
38 | CCCCC(=O)N(Cc1ccc(-c2ccccc2-c2nn[nH]n2)cc1)[C@@H](C(=O)O)C(C)C | inactive
39 | CN(CC(=O)N1CCOCC1)Cc1c(Cl)cccc1NC(=O)c1ccccc1 | inactive
40 | CCOC(=O)CCC(=O)O[C@H]1[C@H](O[C@@H]2[C@@H](C)[C@H](O[C@H]3C[C@@](C)(OC)[C@@H](O)[C@H](C)O3)[C@@H](C)C(=O)O[C@H](CC)[C@@](C)(O)[C@H](O)[C@@H](C)C(=O)[C@H](C)C[C@@]2(C)O)O[C@H](C)C[C@@H]1N(C)C | inactive
41 | CC(O)[C@@H]1NC(=O)[C@H](CCCCN)NC(=O)[C@@H](Cc2c[nH]c3ccccc23)NC(=O)[C@H](Cc2ccccc2)NC(=O)[C@@H](NC(=O)[C@H](N)Cc2ccccc2)CSSC[C@@H](C(=O)N[C@H](CO)[C@@H](C)O)NC1=O (some centres undefined) | inactive
42 | CC(C)(C)C(=O)OCOC(=O)[C@@H]1N2C(=O)[C@@H](N=CN3CCCCCC3)[C@H]2SC1(C)C | inactive
43 | COC(=O)C1=C(C#N)NC(C)=C(C(=O)OC(C)C)C1c1cccc([N+](=O)[O-])c1 (centres undefined) | inactive
44 | CCOC(=O)CN[C@@H](C(=O)N1CC[C@H]1C(=O)NCc1ccc(/C(N)=N/O)cc1)C1CCCCC1 | inactive
